As a reminder, the viability is a read-out of living cells in per cent, often relative to untreated cells. By inhibition is commonly meant the drop in the measured response relative to a control, in per cent.

Molecules are shown by their SMILES. Inconclusive results are not listed. Active and inactive are the calls of the source.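 The calls were made as follows, unless noted: active = Her2 level under about 52% in both replicate screens, with viability over 70% of control (limit read from the data); inconclusive = Her2 under the limit in one screen only, or viability under 70%; inactive = Her2 level above the set limit.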

A short description of experiment [1]: reducers of endogenous Her2 protein level, primary screen, SKBR3 breast tumor cells, AlphaScreen, ATP viability (AID 461).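 As to Her2 level: lower value means less Her2 protein in the cells.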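 As to viability: percent of carrier control wells set as 100% viability.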 The note with it: 18-24 h, measured here: SKBR3 viability, ATP luminescence, at 10 µM.
The target in experiment [2] is Receptor tyrosine-protein kinase erbB-2 (Homo sapiens) (UniProt P04626). Described as above. The note with it: 18-24 h, at 10 µM, stronger effect = lower value.
Chain of Receptor tyrosine-protein kinase erbB-2 (Homo sapiens) (P04626 whole entry, looked up): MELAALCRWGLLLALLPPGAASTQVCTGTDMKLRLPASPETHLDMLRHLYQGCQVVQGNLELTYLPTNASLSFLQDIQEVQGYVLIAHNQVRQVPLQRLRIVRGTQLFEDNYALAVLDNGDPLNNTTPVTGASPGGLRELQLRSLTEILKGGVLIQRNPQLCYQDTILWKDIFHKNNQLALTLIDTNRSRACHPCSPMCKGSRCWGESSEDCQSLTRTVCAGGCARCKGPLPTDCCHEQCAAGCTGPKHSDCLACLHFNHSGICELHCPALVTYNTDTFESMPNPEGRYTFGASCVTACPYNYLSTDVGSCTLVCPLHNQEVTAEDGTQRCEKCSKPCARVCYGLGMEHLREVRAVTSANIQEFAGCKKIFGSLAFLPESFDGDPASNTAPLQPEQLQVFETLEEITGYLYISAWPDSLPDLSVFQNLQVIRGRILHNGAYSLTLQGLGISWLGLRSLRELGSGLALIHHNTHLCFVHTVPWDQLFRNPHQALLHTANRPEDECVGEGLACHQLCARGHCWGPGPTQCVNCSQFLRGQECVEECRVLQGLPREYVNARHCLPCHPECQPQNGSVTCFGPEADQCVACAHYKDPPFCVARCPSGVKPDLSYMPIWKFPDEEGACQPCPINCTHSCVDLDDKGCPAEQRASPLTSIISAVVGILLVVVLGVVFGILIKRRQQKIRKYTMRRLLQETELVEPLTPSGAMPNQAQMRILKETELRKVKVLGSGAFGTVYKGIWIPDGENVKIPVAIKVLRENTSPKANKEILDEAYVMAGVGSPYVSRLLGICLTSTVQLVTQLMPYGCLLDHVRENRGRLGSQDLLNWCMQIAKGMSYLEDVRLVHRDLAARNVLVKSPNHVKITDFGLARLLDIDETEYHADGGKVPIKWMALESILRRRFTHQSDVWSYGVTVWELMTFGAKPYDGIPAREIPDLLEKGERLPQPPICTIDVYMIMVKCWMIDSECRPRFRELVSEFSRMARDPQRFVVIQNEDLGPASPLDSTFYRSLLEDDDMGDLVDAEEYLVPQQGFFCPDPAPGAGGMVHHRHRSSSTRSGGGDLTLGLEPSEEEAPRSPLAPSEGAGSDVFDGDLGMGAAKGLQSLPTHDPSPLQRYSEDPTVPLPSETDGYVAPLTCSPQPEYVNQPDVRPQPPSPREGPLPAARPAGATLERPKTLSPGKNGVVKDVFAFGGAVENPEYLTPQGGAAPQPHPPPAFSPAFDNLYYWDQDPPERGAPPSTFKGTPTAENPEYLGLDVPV
Experiment [3] can be described thus: SK-BR-3 cell growth inhibitors, pilot screen, 24 h, human (AID 572;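 active = viability at or below 10% of carrier control in both of two separate runs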;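 also: compound exposure lasted between 18 and 24 h rather than exactly 24 h; 100% = carrier-treated control wells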). The conditions noted are these: SK-BR-3 viability, CellTiter-Glo luminescence, at 10 µM, stronger effect = lower value. (In general: ATP-based viability assays read luminescence as a measure of living cells.)
Experiment [4] can be described thus: HUVEC growth inhibition – cell-based, human, primary screen (AID 575;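 active = viability at or below 30% in both replicate assays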;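 also: 100% = median of untreated cell wells with 0.1% DMSO on each plate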). The conditions noted are these: HUVEC proliferation, CellTiter-Glo luminescence, 72 h; at 10 µM; stronger effect = lower value.
Experiment [5] in a line: reversal of MRP1-mediated doxorubicin resistance, pilot screen, H69AR cells, doxorubicin co-treatment (AID 601;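 active = viability loss from added drug above about 55%, and viability with drug at most 40%, in both replicates, limit read from the data, passing the limit was not always enough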). The note with it: CellTiter-Glo, 72 h, at 10 µM; for differential viability (reversal): stronger effect = higher value.
Experiment [6] is described as follows: 384-well plate pilot, post-Golgi transport modulator project, inhibition of yeast transport mutant growth (AID 636; in the data active = inhibition above about 31%). The note with it: absorbance 615 nm, about 18 h, stronger effect = higher value.
Experiment [7] in a line: growth suppression of yeast trafficking mutant, preliminary HTS, modulators of trafficking downstream of Golgi apparatus project, 1536-format plate, OD 615 nm (AID 637; in the data active = inhibition above about 30%). The note with it: yeast transport mutant growth, absorbance 615 nm, 18 h; stronger effect = higher value.
Experiment [8] is described as follows: OD615 S. cerevisiae growth inhibition, permissive medium, pilot counter-assay, permissive growth control for S. cerevisiae lifespan shortening project (AID 705;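 active = growth inhibition above 25% in both replicates, a cutoff set 3 SD above the mean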). The note with it: OD615, 24 h, at 10 µM, stronger effect = higher value.
Experiment [9] is described as follows: Restrictive medium S. cerevisiae growth inhibition, OD615, pilot screen of yeast lifespan reduction project, restrictive growth control (AID 706;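 active = growth inhibition above a set limit, 3 SD over mean compound inhibition, in both replicates, cut at about 43% in these data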;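 also: modified DeaD lifespan yeast strain shifted to restrictive glucose medium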). The note with it: OD615, 48 h, at 10 µM, stronger effect = higher value.
A short description of experiment [10]: viability gain of MRP-1-high H69AR cells under doxorubicin, pilot screen, MRP-1 activator project, CellTiter-Glo, duplicate (AID 807;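 active = viability increase at or above a cutoff of the median across tested compounds plus 3 SD, cut at about 8.5% in these data, passing the limit was not always enough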;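 also: compound pretreatment 18-22 h then 72 h combined with doxorubicin; 0% = doxorubicin alone and 100% = vehicle without doxorubicin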). The note with it: H69AR viability with doxorubicin, CellTiter-Glo luminescence; at 10 µM; stronger effect = higher value.
Experiment [11] can be described thus: growth suppression of beta-catenin knockout HCT116, pilot screen, human colon tumor cells (AID 823;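 active = cell viability at or below a set limit in both duplicate runs, the limit being the all-compound median minus 4 SD, cut at about 23% in these data, passing the limit was not always enough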;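 also: 0% = wells killed by 20 µM Hyamine and 100% = untreated DMSO cell wells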). The conditions noted are these: CellTiter-Glo, 60 h, at 10 µM, stronger effect = lower value.
Experiment [12] in a line: growth suppression of PTEN-deleted HCT116, pilot screen, cell-based, HCT116 clonal line, CellTiter-Glo (AID 824;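 active = viability at or below 27.92% in each of two runs, the all-compound median minus 4 SD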;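 also: 0% = 20 µM Hyamine control and 100% = vehicle cell control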). The note with it: 60 h, at 10 µM, stronger effect = lower value.
Experiment [13] in a line: inhibitors of the yeast RAM network, pilot screen, dse1pr::URA3 reporter, 5-FOA selection (AID 869;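 active = inhibition over a set limit, the all-compound mean plus 3 SD, in both replicate runs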;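 also: 0% = DMSO wells with no growth and 100% = 10 µM 1-NA-PP1 with full growth; RAM network block rescues cells from 5-FOA so hits raise OD615 growth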). The conditions noted are these: S. cerevisiae dse1pr::URA3 5-FOA growth, OD615, 2 d; at 10 µM; stronger effect = higher value; strain carries analog-sensitive mutant Cbk1 kinase.
Experiment [14] in a line: RAM signaling pathway blockade in yeast – S. cerevisiae, Pdr1DBD-CYC8 efflux-inhibited sensitized strain, primary screen (AID 1298;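 active = RAM network inhibition above 8.4% in each of two replicates, 3 SD over the compound average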;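 also: 0% = DMSO untreated cells without growth and 100% = 10 µM 1-NA-PP1 full growth; higher means more yeast growth rescued from 5-FOA killing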). The conditions noted are these: S. cerevisiae cbk1-as DSE1-URA3 strain, 5-FOA growth OD615, 2 d; at 50 µM; stronger effect = higher value.
A short description of experiment [15]: growth inhibitors of H69AR lung tumor, primary screen, human, duplicate replicates (AID 580;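 active = viability at or under a set limit in both replicates, limit being median viability minus 3 SD, cut at about 48% in these data, passing the limit was not always enough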;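 also: 100% = mean luminescence of untreated wells and 0% = no signal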). The note with it: H69AR lung tumor cells viability, ATP luminescence, 72 h; at 10 µM; stronger effect = lower value.
Setting [16] is: H69AR cells + 2 uM doxorubicin, measured here: viability with 2 uM doxorubicin, stronger effect = lower value.
The mark [17] stands for this setting: H69AR cells, compound alone cytotoxicity.

For `COc1ccc(CCn2c(-c3ccco3)nc3ccccc3c2=O)cc1OC`, the viability was 73% in experiment [1]; 73% (inactive) in experiment [3]; 84.3% (inactive) in [4]; 82.1% in experiment [5] (setting [16]); 52.8% in [5] (setting [17]); 54.5% (inactive) in [11]. Moreover, the viability in experiment [12] was 57.1% (inactive). The Her2 level in [2] is 89% (inactive). Also, the differential viability (reversal) in experiment [5] (H69AR cells + 2 uM doxorubicin) was -29.2% (inactive). Also, the inhibition was -5.95% (inactive) in [6], -0.49% (inactive) in [7] and 0.935% (inactive) in [13]. Also, the growth inhibition in experiment [8] is -7.24% (inactive); in [9], -21.7% (inactive). For the same compound, the viability increase in [10] is -3.68% (inactive). For the same compound, the RAM network inhibition in experiment [14] is 5.3% (inactive).
With `Cn1c(SCC(=O)c2cc3ccccc3o2)nnc1-c1ccccc1`, the viability in [1] is 96.5%; in experiment [3] it was 96.5% (inactive); in experiment [4], 105% (inactive); in [15] it was 84.3% (inactive); in experiment [5] (setting [16]), 81.1%; in experiment [5] (setting [17]), 84.3%. Further, the figures for the viability in experiment [11] and in experiment [12] were 97.9% (inactive) and 96.8% (inactive), respectively. Also, the Her2 level in experiment [2] was 97.5% (inactive). The differential viability (reversal) in [5] (H69AR cells + 2 uM doxorubicin) was 3.21% (inactive). Moreover, the inhibition in experiment [6] was -6% (inactive); in experiment [7], 13.3% (inactive); in experiment [13] it was 1.88% (inactive). Moreover, the growth inhibition in [8] is 10.3% (inactive). Also, the viability increase in [10] was -3.83% (inactive). Moreover, the RAM network inhibition in [14] was 6.5% (inactive).
Turning to `CCOc1ccc(-c2nnc3sc(-c4c(OC)cccc4OC)nn23)cc1`, the viability is 126% in [1]; 126% (inactive) in experiment [3]; 86.5% (inactive) in [4]; 86.2% (inactive) in [15]; 84.8% in experiment [5] (setting [16]); 86.2% in [5] (setting [17]). For the same compound, in experiment [12], the viability was 71.3% (inactive). In [2], the Her2 level was 84% (inactive). Further, the differential viability (reversal) in [5] (H69AR cells + 2 uM doxorubicin) was 1.34% (inactive). The inhibition in experiment [6] was -5.87% (inactive); in experiment [7] it was 10.5% (inactive); in [13], 2.04% (inactive). The growth inhibition is -0.61% (inactive) in experiment [8] and 8.15% (inactive) in experiment [9]. The viability increase in [10] is -5.89% (inactive). In addition, the RAM network inhibition in experiment [14] is 4.81% (inactive).
For the compound `N#CC1=C(N)Oc2cc(O)ccc2C1C1CCCCC1` (stereo not drawn), the viability in experiment [1] was 121%; in [3] it was 121% (inactive); in experiment [4], 47.4% (inactive); in experiment [15], 12.2% (active); in experiment [5] (setting [16]), 63.4%; in experiment [5] (setting [17]) it was 12.2%. In experiment [2], the Her2 level was 89.5% (inactive). Further, in experiment [5] (H69AR cells + 2 uM doxorubicin), the differential viability (reversal) was -51.2% (inactive). Further, the inhibition is -1.17% (inactive) in experiment [6], 4.17% (inactive) in [7] and 0.455% (inactive) in experiment [13]. Moreover, the growth inhibition is -0.885% (inactive) in [8] and -9.19% (inactive) in [9]. Besides, in experiment [10], the viability increase was -5.63% (inactive). Further, the RAM network inhibition in [14] was 3.93% (inactive).
Regarding `C=CCn1c(COc2ccc(CC)cc2)nnc1SC/C(O)=C(\C#N)c1nc2ccccc2[nH]1`, the viability in experiment [1] was 86.5%; in experiment [3], 86.5% (inactive); in [4] it was 59.8% (inactive); in experiment [15], 106% (inactive); in experiment [5] (setting [16]), 107%; in experiment [5] (setting [17]), 106%. Moreover, the viability in experiment [11] was 92.6% (inactive); in experiment [12] it was 91.3% (inactive). Also, in experiment [2], the Her2 level is 88% (inactive). In addition, the differential viability (reversal) in experiment [5] (H69AR cells + 2 uM doxorubicin) was -1.07% (inactive). The inhibition is -0.92% (inactive) in experiment [6], -6% (inactive) in experiment [7] and 2.46% (inactive) in experiment [13]. The growth inhibition is 1.15% (inactive) in experiment [8] and 0.59% (inactive) in [9]. Besides, in [14], the RAM network inhibition is 6.17% (inactive).
In the case of `Cc1ccc2oc(=O)c3cnn(CC(=O)N4CCCCC4C)c3c2c1` (stereo not drawn), the viability in experiment [1] was 91.5%; in experiment [3], 91.5% (inactive); in experiment [4], 103% (inactive); in [15], 89.2% (inactive); in [11], 84.1% (inactive); in experiment [12] it was 87.1% (inactive). Further, the Her2 level in experiment [2] was 108% (inactive). The inhibition in experiment [6] is -0.27% (inactive); in experiment [7], 2.62% (inactive); in experiment [13], 3.4% (inactive). The growth inhibition in experiment [8] was -9.82% (inactive); in [9] it was -6.86% (inactive). Further, the viability increase in experiment [10] was -3.34% (inactive). Besides, the RAM network inhibition in [14] was 0.87% (inactive).

The record behind these values is PubChem BioAssay.
